STK33 kin inh = STK33 kinase inhibitors, primary screen, biochemical, luminescence, ADP-Glo, MBP substrate; inhibition, % at 12.5 µM; hit rate 0.44% among 27,000; AID 2322, 2010; in the data active = inhibition above about 20%
Target sequence (Q9BYT3 whole entry, looked up): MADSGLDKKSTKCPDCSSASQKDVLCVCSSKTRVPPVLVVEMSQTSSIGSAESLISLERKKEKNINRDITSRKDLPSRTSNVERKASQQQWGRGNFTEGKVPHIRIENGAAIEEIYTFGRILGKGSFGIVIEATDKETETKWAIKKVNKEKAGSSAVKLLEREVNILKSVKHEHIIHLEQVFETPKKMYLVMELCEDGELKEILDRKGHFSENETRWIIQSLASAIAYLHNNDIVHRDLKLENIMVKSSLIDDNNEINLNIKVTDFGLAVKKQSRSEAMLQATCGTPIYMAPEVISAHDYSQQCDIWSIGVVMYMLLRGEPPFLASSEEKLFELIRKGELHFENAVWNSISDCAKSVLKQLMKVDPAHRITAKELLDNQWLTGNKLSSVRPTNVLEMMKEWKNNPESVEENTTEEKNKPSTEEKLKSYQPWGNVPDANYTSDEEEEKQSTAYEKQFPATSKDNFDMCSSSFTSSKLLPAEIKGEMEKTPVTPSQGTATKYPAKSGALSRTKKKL
ID4 SMM = binders of human ID4 protein, primary screen, biochemical, small molecule microarray, single point; Flag-ID4 binding, fluorescence F/B; AID 624137, 2012; DNA-binding protein inhibitor ID-4 (Homo sapiens), P47928; hit rate 1.2% among 31,000; calls only; call rule not given here;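 note: a binder raises fluorescence above local background on the spot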
* = called active by the depositor; i = inactive; nt = no result given; + = active, no number. Hits are enriched below; roughly 1.1% of the tested compounds scored in any of these assays.

SMILES	STK33 kin inh	ID4 SMM
COc1cc(SC)ccc1C(=O)NCCc1c[nH]c2ccccc12	0.9	i
CCC(=O)N1CCN(c2ccc(Cl)cc2NC(=O)COc2cc(C)cc(C)c2)CC1	-6.7	i
CCOC(=O)c1c(NC(=O)CN2C(=O)COc3ccc(Cl)cc32)sc2c1CCCC2	5.1	i
CCC(=O)N(C)C[C@@H]1Oc2cc(C#CC(C)C)ccc2S(=O)(=O)N([C@H](C)CO)C[C@@H]1C	nt	i
COc1cc2c(ccc3cc(OC)c(OC)c(O)c32)cc1O	29.8*	i
c1cc(-c2cnn3cc(-c4ccc(OCCN5CCCCC5)cc4)cnc23)ccn1	nt	+
CCN(CC(=O)Nc1cccc(Cl)c1C)S(=O)(=O)c1ccc(C)cc1	-5.3	i
C[C@H]1CN([C@@H](C)CO)C(=O)CCCn2nncc2CO[C@@H]1CN(C)C(=O)Nc1ccc(C(F)(F)F)cc1	-1.2	nt
CNC[C@@H]1Oc2ccc(NC(=O)c3ccncc3)cc2CC(=O)N([C@@H](C)CO)C[C@H]1C	nt	+
Cc1cc(C)c2c(=O)[nH]c(SCC(=O)c3ccccc3)nc2n1	-1.1	i
Cc1cc(=O)oc2cc(OC(C)C(=O)NCC3CCCO3)ccc12 (configuration not stated)	-0.7	i
CNC[C@@H]1Oc2ccc(NC(=O)CCN3CCOCC3)cc2CC(=O)N([C@H](C)CO)C[C@H]1C	0.7	i
CCC(=O)N[C@H]1C=C[C@H](CC(=O)NCc2cc(F)cc(F)c2)O[C@@H]1CO	nt	i
CNC[C@@H]1Oc2ccc(NC(=O)Nc3c(C)noc3C)cc2CC(=O)N([C@@H](C)CO)C[C@@H]1C	2.0	i
C/C=C/c1ccc2c(c1)O[C@H](CN(C)S(=O)(=O)c1ccccc1OC)[C@H](C)CN([C@@H](C)CO)S2(=O)=O	nt	+
COCCCNC(=O)[C@]1(Cc2ccccc2N=[N+]=[N-])N=C(c2ccc(OCCCO)cc2)O[C@@H]1c1ccccc1	-0.3	i
O=C(O)CSc1nc2cc(F)c(F)cc2[nH]1	4.0	i
C[C@@H]1CN([C@H](C)CO)C(=O)c2cc(NC(=O)CCCN(C)C)ccc2O[C@@H]1CN(C)C(=O)Nc1ccccc1	nt	+
C[C@@H]1CCCCO[C@@H](CN(C)C(=O)CCCN(C)C)[C@@H](C)CN([C@H](C)CO)C(=O)c2cc(NS(=O)(=O)c3ccccc3)ccc2O1	2.2	+

Screening results deposited in PubChem by Broad Institute.
